Measured values published in PubChem BioAssay AID1942 (Johns Hopkins Ion Channel Center, 2009).
The whole screen tested about 2,400 compounds, of which about 580 (24%) were called active. These entries were drawn from the full list. A number with no mark means an inactive call.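 How the source made its calls: active means activity change at or above the mean plus 3 SD of buffer wells without dofetilide, per plate; inactive means the rest.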

Each compound was assayed against Potassium voltage-gated channel subfamily KQT member 2 (Rattus norvegicus) (UniProt O88943) (assay: rat KCNQ2 channel activation by compounds alone, confirmation, counter-screen for hERG block protector project, cell-based, CHO, FluxOR thallium flux (AID 1942;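 further: normalized value minus buffer-control mean plus three SD of buffer wells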)). Settings: CHO-KCNQ2 cells, FluxOR thallium flux fluorescence; at 10 µM; active compounds read high.
Sequence of Potassium voltage-gated channel subfamily KQT member 2 (Rattus norvegicus) (O88943 whole entry, looked up): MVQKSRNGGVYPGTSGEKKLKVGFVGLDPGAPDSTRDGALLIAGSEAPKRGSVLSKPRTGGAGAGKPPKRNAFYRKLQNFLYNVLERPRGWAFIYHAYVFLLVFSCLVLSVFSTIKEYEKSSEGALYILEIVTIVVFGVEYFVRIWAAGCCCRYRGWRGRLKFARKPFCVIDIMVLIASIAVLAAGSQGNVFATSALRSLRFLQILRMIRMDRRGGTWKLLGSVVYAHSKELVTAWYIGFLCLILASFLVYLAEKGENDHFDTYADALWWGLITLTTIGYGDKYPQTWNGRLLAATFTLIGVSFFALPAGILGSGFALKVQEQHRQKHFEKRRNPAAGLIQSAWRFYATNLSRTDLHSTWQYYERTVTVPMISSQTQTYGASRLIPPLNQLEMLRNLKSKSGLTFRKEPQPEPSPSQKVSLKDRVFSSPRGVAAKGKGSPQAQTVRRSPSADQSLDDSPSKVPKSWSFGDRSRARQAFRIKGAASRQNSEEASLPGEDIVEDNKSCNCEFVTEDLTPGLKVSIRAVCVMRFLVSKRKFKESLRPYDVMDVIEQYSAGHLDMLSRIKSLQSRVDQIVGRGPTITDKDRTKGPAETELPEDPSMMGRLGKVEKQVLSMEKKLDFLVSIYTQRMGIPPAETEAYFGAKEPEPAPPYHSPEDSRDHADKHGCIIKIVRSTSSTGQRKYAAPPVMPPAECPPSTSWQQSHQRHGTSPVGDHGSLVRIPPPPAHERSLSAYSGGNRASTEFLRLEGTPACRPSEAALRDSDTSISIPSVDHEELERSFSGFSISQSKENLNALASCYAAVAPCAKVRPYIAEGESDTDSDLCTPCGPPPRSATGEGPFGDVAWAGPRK
In the case of O=C(c1cccc(C(F)(F)F)c1)C1CCCN(C(=O)CCn2cnnn2)C1 (stereo not drawn), the activity change, less the hit threshold is reported as -8.8%. Work on O=C(NCc1cccs1)C1CCC(CNS(=O)(=O)c2cccs2)CC1 (stereo not drawn) yielded an activity change, less the hit threshold of -28.1%. Work on CCOc1ccc2nc(N3C(=O)/C(=C/c4ccccc4)NC3=S)sc2c1 yielded an activity change, less the hit threshold of -26.6%. Cc1cc(NC(C)C)n2c(nc3ccccc32)c1C#N showed an activity change, less the hit threshold of -21.5%. Work on CCCCNC(=O)N1CCCC(C(=O)c2cc(C)c(OC)c(C)c2)C1 (stereo not drawn) yielded an activity change, less the hit threshold of -22.8%. With O=C(NC(=S)N1CCN(c2c(Cl)cccc2[N+](=O)[O-])CC1)c1cccs1 the activity change, less the hit threshold was 7.2% (active). For O=C(NC(=S)Nc1ccccc1)c1csnn1, the activity change, less the hit threshold was 81.6% (active). In the case of COc1ccc2nc(N3CCCCC3)c(/C=C3\SC(=S)NC3=O)cc2c1, the activity change, less the hit threshold is reported as -17.9%. Cc1onc(-c2ccccc2Cl)c1C(=O)NC(=S)Nc1ccc(C(C)C)cc1 was tested, and the activity change, less the hit threshold was -9%. CCOC(=O)C1=C(Cn2cnc3ccccc32)NC(=O)NC1c1cc(C)ccc1C (stereo not drawn) was tested, and the activity change, less the hit threshold was -19.4%. Cc1nc(NCc2cccnc2)c2c3c(sc2n1)CC(C)CC3 (stereo not drawn) was tested, and the activity change, less the hit threshold was 26.7% (active). Clc1ccc(N=NN2CCOCC2)cc1 gave an activity change, less the hit threshold of -5.2%. Work on C=CCNC(=O)COc1ccc(Oc2ccccc2)cc1 yielded an activity change, less the hit threshold of -6.4%. For COc1cc(-c2nnc(SCC(=O)O)n2-c2ccccc2)cc(OC)c1OC, the activity change, less the hit threshold was -13.9%. Compound O=C(CCc1ccccc1Cl)Nc1ccc(S(=O)(=O)N2CCOCC2)cc1 has an activity change, less the hit threshold of -19.3%. O=C(NC(=S)Nc1ccccc1N1CCCC1)c1ccc([N+](=O)[O-])cc1 gave an activity change, less the hit threshold of -8.4%. With O=C(CCn1c(=S)[nH]c2cc3c(cc2c1=O)OCO3)NCc1ccc(Cl)cc1 the activity change, less the hit threshold was -10.2%. For CCC(=O)N(CC)c1nc(-c2ccc(OC)cc2)cs1, the activity change, less the hit threshold was 30.9% (active). CCOC(=O)c1sc2nc(C)nc(SCC(=O)N(C)C3CCS(=O)(=O)C3)c2c1C (stereo not drawn) gave an activity change, less the hit threshold of -0.6%. COc1cccc(C(=O)NNC(=O)C(=O)Nc2ccc(C)cc2)c1 was tested, and the activity change, less the hit threshold was 78.3% (active). For Cc1ccc(N=Nc2ccc(O)c3ncccc23)cc1, the activity change, less the hit threshold was -4.3%. In the case of COc1ccc(NC(=O)CC23CC4CC(CC(C4)C2)C3)cn1, the activity change, less the hit threshold is reported as 44.4% (active). For CCOC(=O)N1CCN(C(=O)COC(=O)c2cc(Cl)c(O)c(Cl)c2)CC1, the activity change, less the hit threshold was -13.4%. C/C(=N\NC(=O)CSc1nc2ccccc2o1)c1ccc(O)cc1 showed an activity change, less the hit threshold of -16.2%. Cc1ccccc1CC(=O)NC1CCN(Cc2ccccc2)CC1 gave an activity change, less the hit threshold of -25.3%. Cc1cccc(/N=C/c2sc3ccccc3c2O)n1 showed an activity change, less the hit threshold of -11.6%. In the case of CCOC(=O)C1CCN(C(=O)COC(=O)c2nn(C)c(=O)c3ccccc23)CC1, the activity change, less the hit threshold is reported as -21%. In the case of CCC(=O)N1CCN(c2nc(CC)nc3sc4c(c23)CCCC4)CC1, the activity change, less the hit threshold is reported as -43.7%. For CCOC(=O)c1c(O)c2ccccc2n(C)c1=O, the activity change, less the hit threshold was -10.3%. COc1ccc(NC(=O)C(=O)NNC(=O)c2cccs2)c(OC)c1 was tested, and the activity change, less the hit threshold was 30.8% (active). With COc1ccc(C(=O)CC(=O)C(=O)Nc2ccc(C)c(Cl)c2)cc1 the activity change, less the hit threshold was -9%. Compound CC(=O)c1c(N2CCCC2)[nH]c(-c2ccccc2)nc1=S has an activity change, less the hit threshold of -6%. With CN(C)/C=C1/C(=O)N(c2ccc([N+](=O)[O-])cc2)N=C1c1ccccc1 the activity change, less the hit threshold was -5.3%. In the case of O=C1C=C(NCCN2CCOCC2)C(=O)c2cnccc21, the activity change, less the hit threshold is reported as -10.1%. Work on COc1cccc(NC(=O)c2cncs2)c1 yielded an activity change, less the hit threshold of -22.6%. CCN(CC)S(=O)(=O)c1cc(OC)ccc1N=Nc1ccc(O)c2ncccc12 was tested, and the activity change, less the hit threshold was 44.8% (active). Cc1cnc(C(=O)Nc2nccs2)cn1 was tested, and the activity change, less the hit threshold was -18.4%. O=C(NCCc1nnc2ccc(NCc3ccc(Cl)cc3)nn12)c1ccccc1 was tested, and the activity change, less the hit threshold was -7.7%. CC(C)Oc1cc(S(=O)(=O)N2CCCCC2)ccc1N was tested, and the activity change, less the hit threshold was -15.7%. OC(CCN1CCOCC1)c1ccccc1 (stereo not drawn) gave an activity change, less the hit threshold of -33.4%. With CC(Oc1ccc(Br)cc1Br)C(=O)Nc1cccnc1 (stereo not drawn) the activity change, less the hit threshold was -16.3%. For S=c1[nH]cc(Cc2ccccc2)s1, the activity change, less the hit threshold was 1.4% (active). O=C(COC(=O)c1cc(S(=O)(=O)NCc2ccccc2)ccc1O)NCc1ccccc1 showed an activity change, less the hit threshold of -13.2%. CCC1(c2ccc(Cl)cc2)NC(=S)N(c2ccccc2)N1 (stereo not drawn) was tested, and the activity change, less the hit threshold was 84.8% (active). Cn1ncc2c(NNC(=O)c3ccc(O)cc3)ncnc21 gave an activity change, less the hit threshold of -24.5%. For Cc1ccc(NC(=O)c2cc(NC(=O)/C=C\C(=O)O)ccc2N2CCCCC2)cc1, the activity change, less the hit threshold was 3.1% (active). O=c1cc(-c2c(F)c(F)c(F)c(F)c2F)oc2ccccc12 was tested, and the activity change, less the hit threshold was 12.2% (active). Cc1ccc(C)c(NC(=O)C2C3CCCC2C3c2ccccc2)c1 (stereo not drawn) gave an activity change, less the hit threshold of -4.2%. CCOC(=O)N1CCN(C(=O)c2ccc(Cl)c(S(=O)(=O)Nc3ccccc3)c2)CC1 showed an activity change, less the hit threshold of -3.5%. CNC(=O)c1[nH]cnc1C(=O)Nc1ccccn1 showed an activity change, less the hit threshold of -9.6%. Cc1nnc2c(SC(C)C)nc3ccccc3n12 gave an activity change, less the hit threshold of -19.3%. Work on COc1ccccc1-n1cnc2cc(NS(=O)(=O)c3ccc(Br)cc3)ccc21 yielded an activity change, less the hit threshold of -25.5%. In the case of COc1ccc(C(=O)NNC(=O)C(=O)Nc2cccc3ccccc23)cc1, the activity change, less the hit threshold is reported as 59.1% (active). CCCCOC(=O)Cn1c2ccc(OC)cc2c2nc3ccccc3nc21 was tested, and the activity change, less the hit threshold was -3.3%. For O=C(NC(=S)N(CCCCO)C1CCCCC1)c1sc2ccccc2c1Cl, the activity change, less the hit threshold was 26% (active). In the case of Cc1ccc(/C=C/C(=O)c2ccccc(=O)c2O)c(C)c1, the activity change, less the hit threshold is reported as 40.1% (active). Work on CSC1=C(C#N)C(CC(C)C)C2=C(CCCC2=O)N1 (stereo not drawn) yielded an activity change, less the hit threshold of -12.3%. For Cn1ncc2c(NNC(=O)Cc3ccccc3)ncnc21, the activity change, less the hit threshold was -14.4%. For S=c1[nH]nc(Cc2ccc(Br)cc2)n1/N=C/c1ccc(Cl)cc1, the activity change, less the hit threshold was -13.3%. COc1ccc(-c2cn3nc(SCC(=O)NC4CCCCC4)ccc3n2)cc1 gave an activity change, less the hit threshold of -7.9%. With COc1ccc(C)cc1NC(=O)C(=O)NNC(=O)c1ccco1 the activity change, less the hit threshold was 73.2% (active). With O=C(Nc1nc2c(Br)cc(Br)cc2c(=O)s1)C1CCC1 the activity change, less the hit threshold was 9.5% (active). Oc1ccc(Br)cc1-c1n[nH]c(=S)n1Cc1ccccc1 gave an activity change, less the hit threshold of -4.7%.
